A short description of test [1]: qHTS assay for small molecule agonists of the p53 signaling pathway (AID 651631; calls by dose curve; further: nearly all actives have a fitted effect of over 15% in size; further: potency means the concentration at half of the fitted maximal effect). The settings on record: HCT-116 p53RE-bla reporter, beta-lactamase FRET ratio, 16 h; series mostly up to 73.3 µM. The gist of the method:
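HCT-116 cells carrying a stable p53 response element–beta-lactamase reporter were plated, rested 5 h at 37 °C, then exposed to compound in DMSO for 16 h at 37 °C; reporter activity was read as FRET substrate fluorescence after 2 h at room temperature.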
Background: In qHTS, concentration-response curves come from the screen itself.

A short description of test [2]: qHTS assay for small molecules that induce genotoxicity in human embryonic kidney cells expressing luciferase-tagged ATAD5 (AID 651632). Further: nearly all actives have a fitted effect of over 15% in size. The conditions noted are these: HEK293T ATAD5-luciferase induction, 16 h; series mostly up to 83.3 µM. In a few lines:
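Test compounds were delivered by pin tool onto HEK293T reporter cells (2,000/well) expressing ATAD5 fused to luciferase. After 16 hr at 37C, 5% CO2, Amplite was added for 30 min at room temperature and luminescence was measured.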

A short description of test [3]: qHTS assay for small molecule agonists of the p53 signaling pathway - cell viability (AID 651633; calls by dose curve; further: nearly all actives have a fitted effect of over 30% in size). The settings on record: p53RE-bla HCT-116 viability, ATP luminescence, 16 h; series mostly up to 83.3 µM. The gist of the method: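 Viability counter-read: CellTiter-Glo luminescence (30 min, room temperature) in the same p53RE-bla plates. These plates had been exposed to compounds for 16 h at 37 C.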

Test [4] is described as follows: qHTS assay for small molecules that induce genotoxicity in human embryonic kidney cells expressing luciferase-tagged ATAD5 - cell viability (AID 651634; calls by dose curve; further: nearly all actives have a fitted effect of over 25% in size; further: potency means the concentration at half of the fitted maximal effect). The conditions noted are these: HEK293T ATAD5-luc cells viability, CellTiter-Fluor, 15.5 h; series mostly up to 83.3 µM. In a few lines: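 Quantitative high-throughput format. HEK293T cells expressing ATAD5 fused to luciferase were plated at 2,000 cells/well and treated 15.5 hr with compound versus DMSO. Viability was determined by fluorescent live-cell protease substrate, 30 min at 37C.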

The nature of test [5]: qHTS assay for small molecule disruptors of the mitochondrial membrane potential - cell viability (AID 720634; calls by dose curve; further: nearly all actives have a fitted effect of over 20% in size; further: potency means the concentration at half of the fitted maximal effect). The settings on record: HepG2 viability, ATP luminescence (CellTiter-Glo), 1 h; series mostly up to 83.2 µM. The gist of the method:
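Same-well counter-screen: following the MMP dye addition, CellTiter-Glo was added to 1 hr compound-treated HepG2 cells and luminescence read after 30 min at room temperature.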

The nature of test [6]: qHTS assay to test for compound auto fluorescence at 535 nm (green) in HepG2 cells (AID 720675). The conditions noted are these: green autofluorescence 485/535 nm, 1 h; series mostly up to 91.3 µM.
Test [7] can be described thus: qHTS assay to test for compound auto fluorescence at 460 nm (blue) in HEK293 cells (AID 720678). The settings on record: blue autofluorescence 405/460 nm; series mostly up to 91.3 µM. In a few lines:
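Intrinsic compound fluorescence is recorded in live HEK293 cultures after overnight incubation at 37C, 5% CO2, using excitation 405 nm and emission 460 nm. Values are referenced to triamterene.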

Test [8] in a line: qHTS assay to test for compound auto fluorescence at 590 nm (red) in HEK293 cells (AID 720679). The conditions noted are these: red autofluorescence 540/590 nm; series mostly up to 91.3 µM. In a few lines:
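Red autofluorescence, HEK293 cells: 2,000 cells/well; attach 4-5 hr 37C; add 23 nL cpd or DMSO; incubate o/n 37C 5% CO2; read Ex540/Em590; Rose Bengal sodium reference.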

Test [9] can be described thus: qHTS assay to test for compound auto fluorescence at 590 nm (red) in HepG2 cells (AID 720674). The conditions noted are these: HepG2 autofluorescence, red 540/590 nm, 1 h; series mostly up to 91.3 µM. In a few lines:
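1 hr compound incubation on HepG2 cells, 37 C, 5% CO2; plate read ex 540 nm / em 590 nm; intensities reported as Rose Bengal sodium equivalents.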

Test [10] can be described thus: qHTS assay for small molecule disruptors of the mitochondrial membrane potential (AID 720635). Further: potency means the concentration at half of the fitted maximal effect. The conditions noted are these: HepG2 mitochondrial membrane potential, Mito-MPS dye ratio; series mostly up to 83.2 µM. In a few lines:
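Mitochondrial membrane potential tracked with Mito-MPS dye, red aggregates (ex 540/em 590 nm) against green monomers (ex 490/em 535 nm). Compound treatment 1 hr at 37C, dye 30 min in HepG2.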

Values joined by “and” are separate entries in the source; they are usually repeats but may differ in a detail not shown here. Equal entries are not always repeated. Values without a mark were called inactive. Records with an inconclusive call do not appear. Active and inactive are the calls of the source. Unless noted, the call rests on the fitted dose curve; in most records, active means well fitted curve in the direction sought with a large enough effect in the repeat runs; inconclusive means weak or mixed curves; inactive means no such curve, though single readings can be large; an effect the other way counts as inactive or inconclusive.
On the % scale 0 is the no-effect control and ±100 the full control effect.

In the case of `CC1(C)CCC[C@]2(C)[C@H]3CC(=O)O[C@]3(C)CC[C@@H]12`, the Potency result in test [1], in test [2], in [3], in [4], in [5] and in test [6] was “inactive” throughout. The Potency result in test [7] and in test [8] was “inactive” throughout.

In the case of `CC(C)(C)C1CCC(=O)CC1`, the Potency entry in test [1], in test [2], in test [3], in test [4], in test [5] and in test [6] was “inactive” throughout. Moreover, the Potency entry in test [7] and in [8] was “inactive” throughout.

With `O=S(=O)(O)c1ccc(N=Nc2c(O)ccc3ccccc23)cc1`, the Potency result in test [1], in [2], in test [5], in test [9], in [6] and in test [7] was “inactive” each time. In test [8], the Potency entry is “inactive”. Besides, the Potency in test [4] is 27.3 µM (active).

Turning to `CCCCOC(=O)CO`, the Potency entry in test [1], in [3], in test [4], in test [5], in test [10] and in [6] was “inactive” each time. Besides, the Potency entry in test [7] and in [8] was “inactive” each time.

As for `CC(=O)Oc1cc2c(s1)CCN(C(C(=O)C1CC1)c1ccccc1F)C2` (stereo unspecified), the Potency result in test [1], in test [3], in test [4], in [5], in test [10] and in test [9] was “inactive” in each case. The Potency result in test [6], in [7] and in [8] was “inactive” in each case.

`Cc1nc2n(c(=O)c1CCN1CCC(c3noc4cc(F)ccc34)CC1)CCCC2`: the Potency result in [1], in test [2], in [4], in [5], in test [10] and in [9] was “inactive” in each case. Moreover, the Potency entry in [6], in [7] and in test [8] was “inactive” each time.

As for `ClCCl`, the Potency entry in test [1], in [3], in test [4], in [5], in test [9] and in [6] was “inactive” throughout. Besides, the Potency result in test [7] and in test [8] was “inactive” each time.

On to `COc1cc(/C=C/c2ccccc2)oc(=O)c1`, for which the Potency entry in [1], in [3], in [4], in test [5], in test [9] and in test [6] was “inactive” throughout. Also, the Potency entry in [7] and in test [8] was “inactive” throughout. Also, the Potency in test [10] is 71 µM (active).

Consider `CCCCNS(=O)(=O)c1ccc(C)cc1`, for which the Potency entry in test [1], in test [3], in test [4], in [5], in [10] and in test [9] was “inactive” in each case. The Potency result in [6], in [7] and in [8] was “inactive” throughout.

With `CCCCCc1ccc(Cl)cc1`, the Potency entry in test [1], in test [3], in test [4], in test [5], in test [10] and in test [6] was “inactive” throughout. Also, the Potency entry in [7] and in test [8] was “inactive” throughout.

Turning to `O=[N+]([O-])c1ccc(F)c(Cl)c1`, the Potency entry in test [1], in test [2], in test [4], in test [5], in test [9] and in test [6] was “inactive” throughout. Besides, the Potency result in test [7] and in test [8] was “inactive” in each case.

On to `O=c1[nH]c2ccccc2n1CCCN1CCN(C(c2ccccc2)c2ccccc2)CC1`, for which the Potency result in [1], in test [2], in test [5], in [9], in test [6] and in test [7] was “inactive” in each case. In addition, in test [8], the Potency entry was “inactive”.

On to `O=C(/C=C/c1ccccc1)OC/C=C/c1ccccc1`, for which the Potency entry in [1], in [2], in test [4], in test [5], in test [6] and in [7] was “inactive” throughout. Besides, the Potency entry in [8] is “inactive”.

Take `NC[C@H]1O[C@H](O[C@H]2[C@H](O[C@@H]3O[C@H](CO)[C@@H](O)[C@H]3O)C(O)[C@H](N)C[C@@H]2N)[C@H](N)[C@@H](O)[C@@H]1O` (stereo partly specified): the Potency entry in [1], in test [2], in test [4] and in [5] was “inactive” in each case. In test [9], the fluorescence, relative to Rose Bengal was -0.0462% [at 18.6 µM]. Besides, in [6], the fluorescence, % of fluorescein control is 0.155% [at 18.6 µM]. Moreover, in test [7], the fluorescence, % of triamterene was -0.0357% [at 18.6 µM]. Besides, in test [8], the fluorescence, % of fluorescent control was 0.971% [at 18.6 µM].

Take `c1ccc(SSc2ccccc2)cc1`: the Potency entry in test [1], in [2], in [4], in test [5], in test [10] and in [9] was “inactive” throughout. Besides, the Potency entry in test [6], in test [7] and in test [8] was “inactive” throughout.

Turning to `CCC(COC(=O)CCS)(COC(=O)CCS)COC(=O)CCS`, the Potency in [1] is 68.6 µM (active). The Potency entry in test [2], in test [4], in test [5], in test [9], in test [6] and in test [7] was “inactive” each time. Moreover, the Potency result in test [8] is “inactive”.

With `O=C(O)CCN(C1(C(=O)NO)CCCC1)S(=O)(=O)c1ccc(Oc2ccc(F)cc2)cc1`, the Potency entry in test [1], in test [2], in test [4], in test [5], in [9] and in test [6] was “inactive” throughout. In addition, the Potency result in test [7] and in test [8] was “inactive” each time.

Consider `Nc1nc2c(ncn2COCCO)c(=O)[nH]1`, for which the Potency result in test [1], in test [2], in test [4], in [5] and in test [10] was “inactive” throughout. Also, in test [9], the fluorescence, relative to Rose Bengal was 2e-05% [at 18.6 µM]. Also, the fluorescence, % of fluorescein control in [6] is 0.0011% [at 18.6 µM]. For the same molecule, the fluorescence, % of triamterene in test [7] was -0.0369% [at 18.6 µM]. Moreover, the fluorescence, % of fluorescent control in [8] is -0.073% [at 18.6 µM].

Consider `C=Cc1ccccc1C=C`, for which the Potency result in test [1], in test [3], in [4], in test [5], in test [9] and in test [6] was “inactive” each time. Besides, the Potency entry in [7] and in [8] was “inactive” throughout.

As for `CCC(CC)C(C)CCOC(C)=O` (stereo unspecified), the Potency entry in test [1], in test [3], in test [4], in test [5], in test [10] and in [9] was “inactive” each time. In addition, the Potency entry in test [6], in [7] and in [8] was “inactive” throughout.

In the case of `c1ccsc1`, the Potency entry in test [1], in [3], in test [4], in test [5], in test [9] and in test [6] was “inactive” throughout. The Potency entry in [7] and in [8] was “inactive” throughout.

Consider `C#C[C@]1(OC(C)=O)CC[C@H]2[C@@H]3CCC4=C/C(=N/O)CC[C@@H]4[C@H]3CC[C@@]21CC`, for which the Potency is 33.5 µM (active) in [1], 18.8 µM (active) in test [4], 10.6 µM (active) in [5] and 13.3 µM (active) in [10]. Also, the Potency result in [2], in test [6], in test [7] and in [8] was “inactive” in each case.

As to `Cc1c2ccccc2c(C)c2c1ccc1ccccc12`, the Potency is 30.3 µM (active) and 54.5 µM (active) in [1]; 12.1 µM (active) in test [5]; 5.39 µM (active) and 24.3 µM (active) in test [10]. For the same molecule, the Potency result in [2], in [4], in test [9], in [6], in test [7] and in [8] was “inactive” each time.

On to `CC(C)CCOC(=O)/C=C/c1ccccc1`, for which the Potency entry in test [1], in test [2], in test [4], in test [5], in test [10] and in test [9] was “inactive” each time. Besides, the Potency entry in test [6], in test [7] and in test [8] was “inactive” throughout.

As for `CC(CO)Oc1ccccc1` (stereo unspecified), the Potency result in test [1], in test [2], in [4], in test [5], in test [9] and in [6] was “inactive” throughout. Besides, the Potency entry in test [7] and in test [8] was “inactive” throughout.

In the case of `COc1c(C)c2c(c(O)c1C/C=C(\C)CCC(=O)OCCN1CCOCC1)C(=O)OC2`, the Potency in test [1] is 0.106 µM (active). Further, the Potency entry in test [2], in test [4], in [5], in [10], in test [9] and in test [6] was “inactive” each time. The Potency result in [7] and in test [8] was “inactive” each time.

For the origin of these results see PubChem BioAssay (Tox21).
